According to PubChem BioAssay AID652042 (Broad Institute, 2013):
About 350 (32%) of roughly 1,100 compounds were called active. These entries were drawn from the full list. Results with a measured potency or affinity are listed apart. Unmarked numbers belong to inactive results. No rule for the calls is given here.

Assay: viability loss in CEM21 cells – cell-based, CellTiter-Glo luminescence, cherry-picked, cytotoxicity control for viral fusion inhibitor project, dose response (AID 652042)
Conditions: CellTiter-Glo ATP luminescence, 24 h; series mostly up to 35 µM; activity change, negative = cytotoxicity: at the top concentration

| Compound | activity change, negative = cytotoxicity |
| --- | --- |
| CC(C)NC(=O)Nc1ccc2c(c1)C(=O)N([C@@H](C)CO)C[C@@H](C)[C@@H](CN(C)C(=O)CCC(F)(F)F)OCCCC[C@@H](C)O2 | -0.148% |
| CO[C@H]1CN(C)C(=O)c2cc(NC(C)=O)ccc2OC[C@@H](C)N(Cc2nccs2)C[C@H]1C | -4.5% |
| CC(NC(=O)CN(C)CC(=O)Nc1ccc(Cl)c(C(F)(F)F)c1)c1ccccc1 (centres undefined) | -20.4% |
| COc1ccccc1NC(=O)N[C@@H]1C=C[C@H](CC(=O)NCc2ccc(Cl)c(Cl)c2)O[C@@H]1CO | -8.5% |
| Cc1cccc(N2C(=O)N3[C@H](c4ccc(Br)cc4)[C@@H]4C(=O)N(C(C)(C)C)C(=O)[C@@H]4[C@]3(C)C2=O)c1 | -2.6% |
| COc1cc2c(c(OC)c1OC)[C@@]1(c3ccccc3)CCCC[C@H]1[C@@H]2NC(=O)C(F)(F)F | -4.67% |
| Cc1ccccc1OCCCCn1cnc2ccccc21 | -3.25% [at 16 µM] |
| CC[C@]1(C(=O)OC)[C@H]2C(=O)N(Cc3ccccc3)C(=O)[C@H]2[C@H]2CN=C(SCc3ccccc3)N21 | -11.6% |
| COc1ccc(OC)c(-c2cc(C(=O)Nc3c(C)nn(Cc4ccc(Cl)cc4)c3C)no2)c1 | -11.3% |
| Cc1ccc(CSCCNC(=O)c2ccc(Cl)c(S(=O)(=O)N3CCOCC3)c2)cc1 | -18.7% |
| COc1ccc([C@@H]2[C@@H]3C(=O)N(C(C)(C)C)C(=O)[C@@H]3[C@]3(CC(C)C)C(=O)N(c4ccc(C(F)(F)F)cc4)C(=O)N23)cc1 | 0.418% |
| CC1(C(=O)NCc2ccc3c(c2)OCO3)CCN1Cc1csc2ccccc12 (centres undefined) | -10.1% |
| O=C(c1ccc(Cl)s1)N1CCN(c2nc3ccccc3s2)CC1 | -12.8% |
| CC1CCc2c(sc3ncnc(N4CCOCC4)c23)C1 (centres undefined) | -0.353% |
| CCN1C(=O)[C@H]2[C@@H](c3ccc(C)cc3)N3C(=O)N(c4ccc(C(F)(F)F)cc4)C(=O)[C@@]3(CC(C)C)[C@H]2C1=O | -11.3% |
| CCOc1c(C)cnc2c1c(=O)n(Cc1ccc(Cl)cc1)c(=O)n2C | -4.47% |
| Cc1ccc2cc(C#N)c(NCCNC(=O)C3CC3)nc2c1C | -7.75% |
| COc1ccc(S(=O)(=O)Nc2ccc3c(c2)CC(=O)N([C@@H](C)CO)C[C@H](C)[C@H](CN(C)S(=O)(=O)c2cccs2)O3)cc1 | 0.186% |
| COc1ccc(CCC(C)NCc2cc(OC)cc(OC)c2)cc1 (centres undefined) | -6.55% |
| CCCc1cc(C(=O)NCc2ccc(OC)cc2)no1 | -1.74% |
| Cc1ccc(OCCN2CCN(c3ncnc4sc(C)c(C)c34)CC2)cc1 | -27.5% |
| COc1cc(C(=O)N2CCN(c3ncnc4sc(C)c(C)c34)CC2)cc(OC)c1OC | -21.1% |
| CN(C)C(=O)C[C@H]1C[C@@H]2c3cc(NC(=O)NC4CCCCC4)ccc3O[C@@H]2[C@H](CO)O1 | 4.2% |

| Compound | activity change, negative = cytotoxicity |
| --- | --- |
| CCN(C[C@H]1N[C@@](C)(C(=O)OC)[C@H]2C(=O)N(Cc3ccccc3)C(=O)[C@@H]12)C(=O)c1ccc(C(C)(C)C)cc1 | -7.41% |
| O=C(Nc1ccc(Oc2ccccc2)cc1)c1csc([C@H]2C[C@H](O)[C@@H](CO)O2)n1 | -16.4% |
| c1csc(CNc2ncnc3sccc23)c1 | -7.21% |
| CCN(CC(=O)Nc1cc(Cl)ccc1C)C(=O)c1ccc(=O)n(Cc2ccccc2)n1 | 0.209% |
| O=C(NCC(=O)N1CCN(c2ncccn2)CC1)c1ccccc1OC(F)F | -0.419% |
| O=C(Nc1ccc(N2CCN(C(=O)c3ccccc3)CC2)c(Cl)c1)c1cccnc1 | -16.1% |
| O=C(CCCn1c(=S)[nH]c2cc3c(cc2c1=O)OCO3)N1CCN(c2ccc(Cl)cc2)CC1 | -10.7% |
| S=c1[nH]cc(-c2ccccc2)n1-c1cccc(Cl)c1 | -0.899% |
| CCOc1ccc(NC2c3ccccc3C(=O)N2Cc2ccco2)cc1 (centres undefined) | -2.14% |
| CC1CN(S(=O)(=O)c2cc(C(=O)NCCC3=CCCCC3)ccc2Cl)CC(C)O1 (centres undefined) | -1.11% [at 8 µM] |
| COc1ccc(OCC(=O)Nc2cc(-c3nn(C)c(=O)c4ccccc34)ccc2OC)cc1 | -3.59% |
| COc1ccc(Cl)cc1NC(=O)Nc1cnccn1 | 0.955% |
| COC(=O)[C@@]1(Cc2ccccc2)[C@H]2C(=O)N(Cc3ccccc3)C(=O)[C@H]2[C@H]2CN=C(SCc3ccc(C#N)cc3)N21 | -6.15% |
| O=C(CN1C(=O)c2ccccc2S1(=O)=O)c1ccc2c(c1)OCCCO2 | -0.421% |
| Cc1oc(-c2ccccc2F)nc1CN1CCC(C(=O)NCCC2=CCCCC2)CC1 | -12.8% |
| CCc1ccc(-c2nc(CN3CCC(C(=O)NCCc4ccc(OC)c(OC)c4)CC3)c(C)o2)cc1 | -24.4% |
| CN1CC(c2ccccc2)C2(COc3ccccc3C2=O)C12C(=O)Nc1ccccc12 (centres undefined) | -15.8% |
| COc1ccccc1S(=O)(=O)n1cc(Cc2ccccc2)c(N)n1 | -1.81% |
| CCOC(=O)c1c(CSc2ccccc2)oc2cc(Br)c(O)c(CN(C)C)c12 | -17.8% |
| CC(=O)C1=C(C)NC(=S)NC1c1ccccc1 (centres undefined) | -0.735% |
| c1ccc2c(c1)ncn2CCCCOc1ccc2c(c1)CCC2 | 1.14% [at 8 µM] |
| CC1CCN(C(=O)c2ncn3c2C(=O)NC[C@@H]3C)CC1 | -3.77% |
| C[C@H]1CNC(=O)c2c(C(=O)N3CCN(c4ccccc4)CC3)ncn21 | -0.09% |

| Compound | activity change, negative = cytotoxicity |
| --- | --- |
| Cc1ccc(NS(=O)(=O)c2cc(C(=O)N(C)C3CCN(C)CC3)ccc2Cl)cc1Cl | -1.93% |
| Cn1c(CN2CCCCC2)nc2cc(NC(=O)c3ccc(Cl)cc3)ccc21 | -23.7% |
| COc1ccc2[nH]c(=O)c(CN(Cc3nnnn3Cc3ccccc3)CC3CCCO3)cc2c1 (centres undefined) | -6.18% |
| COc1ccc(OCC(=O)Nc2ccccc2N2CCCCC2)cc1 | -36.7% |
| CCC(C)(C)NC(=O)C(c1ccccc1F)N(Cc1ccco1)C(=O)c1csnn1 (centres undefined) | 1.6% |
| CO[C@@H]1CN(C)C(=O)c2cc(NC(=O)Nc3ccc(Cl)cc3)ccc2OC[C@H](C)N(C)C[C@H]1C | -16% |
| CC[C@@]1(C(=O)OC)N[C@H](CN(C)C(=O)Nc2ccc(F)cc2)[C@@H]2C(=O)N(Cc3ccccc3)C(=O)[C@@H]21 | -3.66% |
| Cc1nc2sc(C(c3ccco3)N3CCC(Cc4ccccc4)CC3)c(O)n2n1 (centres undefined) | -4.26% |
| CN(C)C(=O)C[C@@H]1C[C@H]2c3cc(NS(=O)(=O)c4ccc(F)cc4)ccc3O[C@H]2[C@H](CO)O1 | -7.21% |
| Clc1ccc(-c2csc3ncnc(NCCN4CCOCC4)c23)cc1 | -7.06% |
| O=C(CN1CCN(Cc2ccc(Cl)cc2)C1=O)NCCCN1CCN(c2ccc(F)cc2)CC1 | -15.2% |
| CC(C)CN(C(=O)c1ccc(S(=O)(=O)N2CCCCC2)cc1)C1CCS(=O)(=O)C1 (centres undefined) | 1.04% |
| CC[C@@]12C(=O)N(c3ccc(C)cc3)C(=O)N1[C@H](c1ccc(Br)cc1)[C@@H]1C(=O)N(C(C)(C)C)C(=O)[C@@H]12 | -10.3% |
| O=c1[nH]c(=O)n([C@H]2C[C@H](O)[C@@H](CO)O2)cc1F | -12% |
| CC(C)(COC(=O)C(c1ccccc1)c1ccccc1)CN1CCOCC1 | -1.1% |
| COc1ccc(C(O)(C2CCCCC2)C(CN2CCOCC2)c2ccccc2)cc1 (centres undefined) | -24.5% |
| CCOc1ccc(OCc2cccc(C(=O)N3CCOCC3)c2)cc1 | -3.5% |
| CCOc1ccc(C(=O)C2CCN(CC(=O)Nc3ccccc3N3CCOCC3)CC2)cc1 | -23.5% |
| CCCNC(=O)c1ccccc1NC(=O)c1ccccc1N(C)S(=O)(=O)c1ccccc1 | -20.5% |
| Cc1[nH]nc2ncc(C(=O)c3ccccc3O)cc12 | -15.7% |
| CCN1CCN(S(=O)(=O)c2ccc(Cl)c(C(=O)Nc3ccccc3N3CCCC3)c2)CC1 | -8.82% |
| O=C(CCC(=O)N1CCN(S(=O)(=O)c2ccc3ccccc3c2)CC1)Nc1cc(Cl)cc(Cl)c1 | -20.9% |
| CCCCCCc1nc2ccccc2c(=O)n1NC(=O)c1c(O)c2c(n(CC(C)C)c1=O)CCCC2 | -24.4% |

| Compound | activity change, negative = cytotoxicity |
| --- | --- |
| CC[C@@]12C(=O)N(c3cccc(Br)c3)C(=O)N1[C@H](c1ccc(OC)cc1)[C@@H]1C(=O)N(C(C)(C)C)C(=O)[C@@H]12 | -0.201% |
| CN(Cc1ccc(Cl)cc1Cl)C(=O)c1cccc(S(=O)(=O)N2CCN(c3ccccc3)CC2)c1 | -6.85% |
| Cc1ccc(C)c(-n2cc(CNCCCn3cccn3)c(-c3ccccc3)n2)c1 | -22.4% |
| O=C1NCCN(Cc2cccc(Oc3ccccc3)c2)C1CC(=O)N1CCCCC1 (centres undefined) | -2.45% |
| Cc1cc(Cl)c(S(=O)(=O)N2CCSCC2)cc1OCC(=O)NC1CCCCC1 | -7.4% |
| Cc1cc(Cl)c(S(=O)(=O)N2CCCC2)cc1OCC(=O)NC1CCCCC1 | -14.6% |
| CN(C)CCn1c(=O)n(-c2cccc(Cl)c2)c(=O)c2c3c(sc21)CCCCC3 | -6.49% |
| CCC(C)NS(=O)(=O)c1ccc(S(=O)(=O)N2CCCC3(CCCCC3)C2)cc1 (centres undefined) | -24.4% |
| O=C(COC(=O)c1ncc(Cl)c(Cl)c1Cl)NCc1cccs1 | -5.63% |
| Cc1nc2ccccc2c2c1CC(C(C)(Cl)Br)O2 (centres undefined) | -20.6% |
| COc1cc2oc(=O)cc(-c3ccc(-c4ccc(CO)cc4)cc3)c2c(OC)c1OC | -6.13% |
| COc1ccccc1N/C(N)=N/c1nc(CSc2ccc(C)cc2)cc(=O)[nH]1 | -3.89% |
| C=CCN=C1NN=C(c2cc(C)n(CCOC)c2C)CS1 | -14.8% |
| CN1C(=O)c2cc(NS(=O)(=O)c3ccccc3F)ccc2OC[C@@H]2O[C@H](CC(=O)NC3Cc4ccccc4C3)CC[C@@H]21 | -17.1% |
| Cn1c(C(=O)NCCCN2CCN(c3ccccc3F)CC2)cc2c(=O)[nH]c3ccccc3c21 | -14% |
| Cc1cccc(/C=N\Nc2cn[nH]c(=O)c2Cl)c1 | -9.97% |
| COC(=O)[C@]1(C)N[C@H](CN(C)C(=O)Nc2ccc(Cl)cc2)[C@@H]2C(=O)N(Cc3ccccc3)C(=O)[C@@H]21 | -16.4% |
| COCCn1nnnc1CN(CCc1ccccc1)Cc1cc2cc(OC)ccc2[nH]c1=O | -11.6% |
| COc1ccc2[nH]c(=O)c(CN(Cc3cccs3)Cc3nnnn3Cc3ccccc3)cc2c1 | -12.9% |
| Cc1cc(NC(=O)CCC(=O)N(C2CC2)C2(C(=O)NC3CCCC3)CCC(C)CC2)no1 (centres undefined) | -0.639% |
